PubChem BioAssay (Tox21)
Records with an inconclusive call do not appear. The source made the active and inactive calls. Unless noted, the call rests on the fitted dose curve.

Key:
[1] = qHTS assay to identify small molecule antagonists of the sonic hedgehog signaling (Shh) pathway (AID 1259369); further: nearly all actives have a fitted effect of over 45% in size; further: potency means the concentration at half of the fitted maximal effect
Procedure, shortened: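 Antagonist mode: compound added to 3T3 Gli1-Luc cells followed by conditioned-medium stimulation, 24 h at 37 C, 5% CO2. Inhibition taken as loss of Gli1-driven luciferase luminescence.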

[2] = biological target: Estrogen receptor beta (Homo sapiens) (UniProt Q92731); assay: qHTS assay to identify small molecule agonists of the estrogen receptor beta (ER-beta) signaling pathway (AID 1259377; active means well fitted activation curve with a large enough effect in the signal ratio in the repeat runs, not every such curve was filed as active; the % refers to the signal ratio; further: potency means the concentration at half of the fitted maximal effect)
Chain of Estrogen receptor beta (Homo sapiens) (Q92731 whole entry, looked up): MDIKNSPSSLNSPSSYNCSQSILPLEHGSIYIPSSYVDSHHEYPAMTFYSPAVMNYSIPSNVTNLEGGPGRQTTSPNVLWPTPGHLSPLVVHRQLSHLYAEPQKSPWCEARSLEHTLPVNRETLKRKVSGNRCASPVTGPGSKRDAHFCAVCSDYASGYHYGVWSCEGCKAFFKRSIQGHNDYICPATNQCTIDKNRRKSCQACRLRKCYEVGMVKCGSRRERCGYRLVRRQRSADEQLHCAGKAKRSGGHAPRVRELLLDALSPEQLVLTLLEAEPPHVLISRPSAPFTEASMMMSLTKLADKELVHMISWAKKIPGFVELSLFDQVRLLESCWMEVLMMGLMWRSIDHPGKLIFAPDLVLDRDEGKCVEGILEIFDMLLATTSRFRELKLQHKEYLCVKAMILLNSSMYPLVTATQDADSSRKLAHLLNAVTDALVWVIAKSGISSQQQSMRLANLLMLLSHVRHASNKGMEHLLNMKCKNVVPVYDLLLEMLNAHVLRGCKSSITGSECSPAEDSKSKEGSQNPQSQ
Procedure, shortened: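 A UAS-controlled beta-lactamase reporter in ER-beta-UAS-bla HEK293T cells reports receptor activation. Compounds act for 16 hr at 37C in 2% charcoal-stripped serum, and a FRET substrate is read by fluorescence after 2 hours.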

[3] = biological target: Estrogen receptor beta (Homo sapiens) (UniProt Q92731); assay: qHTS assay to identify small molecule antagonists of the estrogen receptor beta (ER-beta) signaling pathway (AID 1259378; active means well fitted inhibition curve with a large enough effect in the signal ratio in the repeat runs, not every such curve was filed as active; the % refers to the signal ratio)
Procedure, shortened: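 ER-beta-UAS-bla HEK293T cells in 2% charcoal-stripped FBS medium treated with compound plus 1nM final 17-beta-estradiol for 16 hr at 37C. Beta-lactamase reporter read by FRET substrate fluorescence after 2 hours at room temperature.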

[4] = qHTS assay to identify small molecule agonists of the androgen receptor (AR) signaling pathway in the presence of an antagonist - cell viability counter screen (AID 1259379; active means well fitted curve in the direction sought with a large enough effect in the repeat runs; an effect the other way counts as inactive or inconclusive;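 further: MDA-kb2 human breast cancer cells carrying an MMTV luciferase reporter; series mostly up to about 92 µM; nearly all actives have a fitted effect of over 25% in size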)
Procedure, shortened: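 Cytotoxicity counter-screen run in the same wells as the nilutamide-challenged (3.0 µM final) AR agonist assay in MDA-kb2 cells. Compounds tested at 15 concentrations for 16 h, 37 °C without CO2; CellTiter-Fluor fluorescence read.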

[5] = qHTS assay to identify small molecule agonists of the estrogen receptor beta (ER-beta) signaling pathway - cell viability counter screen (AID 1259380; active means well fitted curve in the direction sought with a large enough effect in the repeat runs; an effect the other way counts as inactive or inconclusive; further: nearly all actives have a fitted effect of over 30% in size)
Procedure, shortened: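 Cell viability counter screen: CellTiter-Glo luminescence (30 min, room temperature) measured in the same wells as the beta-lactamase readout, after 16 hr compound exposure at 37C of ER-beta-bla HEK293T cells in 2% charcoal-stripped FBS medium.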

[6] = qHTS assay to identify small molecule antagonists of the estrogen receptor beta (ER-beta) signaling pathway - cell viability counter screen (AID 1259382; active means well fitted curve in the direction sought with a large enough effect in the repeat runs; an effect the other way counts as inactive or inconclusive; further: series mostly up to about 92 µM; nearly all actives have a fitted effect of over 55% in size)
Procedure, shortened: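 Cytotoxicity was measured in the same wells by CellTiter-Glo luminescence after 30 min at room temperature. Cells were ER-beta-bla HEK293T in charcoal-stripped serum, given compound together with 1 nM E2 and incubated 16 h at 37C.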

[7] = biological target: Estrogen receptor (Homo sapiens) (UniProt P03372); assay: qHTS assay to identify small molecule agonists of the estrogen receptor alpha (ER-alpha) signaling pathway in the presence of an antagonist (AID 1259383); further: top concentration of the series differs between compounds; nearly all actives have a fitted effect of over 15% in size
Chain of Estrogen receptor (Homo sapiens) (P03372 whole entry, looked up): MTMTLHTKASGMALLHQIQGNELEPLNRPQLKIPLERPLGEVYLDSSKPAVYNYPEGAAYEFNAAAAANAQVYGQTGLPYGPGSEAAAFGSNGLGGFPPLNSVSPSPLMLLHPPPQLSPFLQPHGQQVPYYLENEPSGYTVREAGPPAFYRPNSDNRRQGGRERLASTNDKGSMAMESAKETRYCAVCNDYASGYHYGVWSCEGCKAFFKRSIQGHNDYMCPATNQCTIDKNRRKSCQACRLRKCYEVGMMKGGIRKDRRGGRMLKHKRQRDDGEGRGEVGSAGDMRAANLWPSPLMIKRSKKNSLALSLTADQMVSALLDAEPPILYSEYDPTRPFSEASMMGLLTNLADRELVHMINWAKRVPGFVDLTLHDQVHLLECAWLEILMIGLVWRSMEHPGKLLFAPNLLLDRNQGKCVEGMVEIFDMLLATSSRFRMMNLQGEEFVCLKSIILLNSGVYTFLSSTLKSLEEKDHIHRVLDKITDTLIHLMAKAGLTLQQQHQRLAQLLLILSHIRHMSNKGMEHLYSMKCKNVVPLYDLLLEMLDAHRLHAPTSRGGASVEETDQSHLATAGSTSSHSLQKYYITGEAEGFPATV
Procedure, shortened: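 Agonist-mode confirmation run in the presence of 10.0nM (final) ICI-182,780 antagonist. The reporter was ERE-driven luciferase in VM7Luc4E2 cells, grown in charcoal-stripped serum. Cells were exposed to 15-concentration compound series for 22hr, then ONE-Glo luminescence was read.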

[8] = qHTS assay to identify small molecule agonists or antagonists of the thyroid stimulating hormone receptor (TSHR) signaling pathway - wild type cell line counter screen (AID 1259384)
Procedure, shortened: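 Wild-type Hek293 cells, 800/well, 18 h at 37C, then compound with Ro20-1724 for 30 min RT. cAMP by HTRF (cAMP-d2/anti-cAMP cryptate), 1 h RT, fluorescence read. 15 concentrations, triplicates.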

[9] = biological target: Thyrotropin receptor (Homo sapiens) (UniProt P16473); assay: qHTS assay to identify small molecule antagonists of the thyroid stimulating hormone receptor (TSHR) signaling pathway (AID 1259385); further: nearly all actives have a fitted effect of over 20% in size
Chain of Thyrotropin receptor (Homo sapiens) (P16473 whole entry, looked up): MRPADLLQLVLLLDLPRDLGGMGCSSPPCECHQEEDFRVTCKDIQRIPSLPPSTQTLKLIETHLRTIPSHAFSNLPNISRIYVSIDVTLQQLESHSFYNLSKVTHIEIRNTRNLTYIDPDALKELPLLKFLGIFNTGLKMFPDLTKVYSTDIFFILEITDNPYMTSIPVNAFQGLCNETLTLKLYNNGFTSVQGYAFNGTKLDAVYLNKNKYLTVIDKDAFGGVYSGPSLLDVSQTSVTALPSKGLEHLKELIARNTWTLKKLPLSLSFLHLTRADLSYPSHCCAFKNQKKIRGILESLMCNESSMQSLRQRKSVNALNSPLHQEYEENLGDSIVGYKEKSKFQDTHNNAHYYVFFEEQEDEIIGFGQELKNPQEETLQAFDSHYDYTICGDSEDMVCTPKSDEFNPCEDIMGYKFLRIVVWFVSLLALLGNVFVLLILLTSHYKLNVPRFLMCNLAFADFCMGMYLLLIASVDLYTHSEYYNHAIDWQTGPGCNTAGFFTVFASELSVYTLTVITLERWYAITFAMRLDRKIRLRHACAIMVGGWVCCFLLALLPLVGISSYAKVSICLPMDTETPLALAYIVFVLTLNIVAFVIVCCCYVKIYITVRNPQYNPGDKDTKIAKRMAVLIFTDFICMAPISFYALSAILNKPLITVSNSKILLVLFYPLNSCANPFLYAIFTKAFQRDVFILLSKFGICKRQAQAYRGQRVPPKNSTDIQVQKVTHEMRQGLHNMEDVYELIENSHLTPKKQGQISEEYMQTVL
Procedure, shortened: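 TSHR-HEK293 cells (800/well) plated 18 h, then compounds with Ro20-1724 and TSH at 1.5 ng/mL final, 30 min at room temperature. cAMP quantified by HTRF (cAMP-d2/anti-cAMP-cryptate, 1 h); 15 concentrations in triplicate.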

[10] = biological target: Androgen receptor (Homo sapiens) (UniProt P10275); assay: qHTS assay to identify small molecule agonists of the androgen receptor (AR) signaling pathway in the presence of an antagonist (AID 1259381); further: nearly all actives have a fitted effect of over 15% in size
Chain of Androgen receptor (Homo sapiens) (P10275 whole entry, looked up): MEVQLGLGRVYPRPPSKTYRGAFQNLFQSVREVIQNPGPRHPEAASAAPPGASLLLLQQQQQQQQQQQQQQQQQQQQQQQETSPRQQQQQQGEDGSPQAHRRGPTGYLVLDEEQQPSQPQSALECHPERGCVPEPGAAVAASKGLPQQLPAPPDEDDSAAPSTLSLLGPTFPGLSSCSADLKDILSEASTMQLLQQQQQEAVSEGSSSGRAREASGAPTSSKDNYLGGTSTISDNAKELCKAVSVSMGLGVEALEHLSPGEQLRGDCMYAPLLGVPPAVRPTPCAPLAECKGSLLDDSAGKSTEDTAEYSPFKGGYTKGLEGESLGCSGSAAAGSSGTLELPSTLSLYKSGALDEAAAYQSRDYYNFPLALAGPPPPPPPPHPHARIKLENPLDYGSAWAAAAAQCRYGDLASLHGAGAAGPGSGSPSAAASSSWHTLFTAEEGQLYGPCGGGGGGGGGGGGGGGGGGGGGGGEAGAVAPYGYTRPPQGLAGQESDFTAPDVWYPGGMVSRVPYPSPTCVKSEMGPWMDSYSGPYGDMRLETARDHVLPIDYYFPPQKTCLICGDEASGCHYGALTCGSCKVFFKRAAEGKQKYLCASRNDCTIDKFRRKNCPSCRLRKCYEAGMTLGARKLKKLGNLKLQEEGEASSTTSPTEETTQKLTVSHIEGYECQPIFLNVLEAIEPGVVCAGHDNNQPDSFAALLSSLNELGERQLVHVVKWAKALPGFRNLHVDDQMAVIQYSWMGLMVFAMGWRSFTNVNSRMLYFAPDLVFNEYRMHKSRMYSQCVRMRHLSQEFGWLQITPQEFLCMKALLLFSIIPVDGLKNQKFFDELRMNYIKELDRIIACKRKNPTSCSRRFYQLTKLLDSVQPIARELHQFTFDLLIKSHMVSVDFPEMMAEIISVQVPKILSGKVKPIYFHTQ
Procedure, shortened: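 Agonist-mode confirmation run against 3.0 uM final nilutamide: compounds titrated at 15 concentrations onto MDA-kb2 MMTV-luciferase reporter cells. Luminescence measured with ONE-Glo following 16 hr incubation, 37C, 0% CO2.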

Measured: Potency

Clc1cc(Cl)cc(Cl)c1
not listed: [10]
inactive: all other assays above

CCC(=O)OCc1ccccc1
not listed: [7] | [10]
inactive: all other assays above

CCOC(=O)C(=O)CCCCCCl
not listed: [5]
inactive: all other assays above

CC(C)(C)OC(=O)c1cccc(N)c1
not listed: [7] | [9] | [10]
inactive: all other assays above

CC(=O)NC(=O)c1ccccc1O
not listed: [10]
inactive: all other assays above

O=C(c1ccccc1)C1(O)CCCCC1
not listed: [7] | [10]
inactive: all other assays above

C[C@H]1[C@H](NC(=O)/C(=N/OC(C)(C)C(=O)O)c2csc(N)n2)C(=O)N1S(=O)(=O)O (stereo in doubt)
not listed: [7] | [10]
inactive: all other assays above

Nc1ccncc1N
not listed: [7] | [9] | [10]
inactive: all other assays above

CCCCCCCCN1CCCC1=O
not listed: [7] | [10]
inactive: all other assays above

COc1cc(-c2ccc(=O)[nH]n2)ccc1OC(F)F
not listed: [10]
inactive: all other assays above

C[C@@H]1CCC[C@H](C)N1
not listed: [7] | [10]
inactive: all other assays above

COc1cc(C(=O)OC(COCCC(C)C)CN2CCOCC2)cc(OC)c1OC (centres undefined)
not listed: [10]
inactive: all other assays above

OCCCCCO
not listed: [10]
inactive: all other assays above

CC1=C(C/C=C(\C)CCC[C@H](C)CCC[C@H](C)CCCC(C)C)C(=O)c2ccccc2C1=O
not listed: [7] | [10]
inactive: all other assays above

CCCO[Si](OCCC)(OCCC)OCCC
not listed: [10]
inactive: all other assays above

CC(C#N)(CCC(=O)O)N=NC(C)(C#N)CCC(=O)O (centres undefined)
not listed: [7] | [10]
inactive: all other assays above

C=CCOCC(O)CO (centres undefined)
not listed: [10]
inactive: all other assays above

c1ccc2sc(SN3CCOCC3)nc2c1
not listed: [7] | [9] | [10]
inactive: all other assays above

CC1(C)[C@@H]2CC[C@@]1(C)[C@H](O)C2
not listed: [7] | [10]
inactive: all other assays above

CC(C)C(=O)OC(=O)C(C)C
not listed: [4] | [7] | [10]
inactive: all other assays above

O=C(O)CNC(=O)c1ccccc1
not listed: [4] | [7] | [10]
inactive: all other assays above

CCCCc1nc(Cl)c(CO)n1Cc1ccc(-c2ccccc2-c2nn[nH]n2)cc1
inactive: [2] | [3] | [4] | [6]
active: [1] 0.596 µM

CCCOC(=O)CC
not listed: [4]
inactive: all other assays above

CCC(C)(CCCC(C)C)OC(C)=O (centres undefined)
not listed: [4] | [5] | [10]
inactive: all other assays above

CCN[C@H]1C[C@H](C)S(=O)(=O)c2sc(S(N)(=O)=O)cc21
not listed: [5] | [10]
inactive: all other assays above

Cc1nc(C2CCCCC2)c(-c2ccc(S(N)(=O)=O)c(F)c2)o1
not listed: [5] | [10]
inactive: all other assays above

CNCCO
not listed: [5] | [7] | [10]
inactive: all other assays above

C=CCCCCCCCCC(=O)OCC
not listed: [5] | [10]
inactive: all other assays above

C=CN1CCCCCC1=O
inactive: [1] | [2] | [3] | [4] | [6] | [8]

Cc1cccc(C)c1NC(=O)CC12CCCN1CCC2
not listed: [3] | [10]
inactive: all other assays above

C=COC(=O)C(C)(CC)CCC(C)C (centres undefined)
inactive: [1] | [2] | [3] | [4] | [6] | [7]

CCO[Si](OCC)(OCC)c1ccccc1
not listed: [4] | [7] | [10]
inactive: all other assays above

O=C1NC(=O)C2CC=CCC12 (centres undefined)
inactive: [1] | [2] | [3] | [5] | [6] | [8]

CN(C)[C@@H]1C(=O)C(C(=O)NCN2CCCC2)=C(O)[C@@]2(O)C(=O)C3=C(O)c4c(O)cccc4[C@@](C)(O)C3C[C@@H]12 (some centres undefined)
inactive: [1] | [2] | [3] | [6] | [8] | [9]

C=CC(C)(CCC=C(C)C)OC(=O)CC (centres undefined)
inactive: [1] | [2] | [3] | [6] | [7] | [8]

C=CC(=O)OCCCl
not listed: [5] | [10]
inactive: all other assays above

CCOC(=O)COC(=O)c1ccccc1C(=O)OCC
not listed: [4] | [5] | [10]
inactive: all other assays above

O=CN(CCO)CCO
not listed: [4] | [7] | [10]
inactive: all other assays above

CC(=O)c1ccc2ccccc2c1
not listed: [5] | [9] | [10]
inactive: all other assays above

C1CCC2(CCCCO2)OC1
not listed: [3] | [10]
inactive: all other assays above

CCNS(=O)(=O)c1ccc(C)cc1
inactive: [1] | [2] | [3] | [5] | [6] | [7]

CCCCCCCCCC[N+](C)(C)[O-]
not listed: [4] | [8] | [9]
inactive: all other assays above

CC(C)(C)c1ccc(-c2ccc(C(C)(C)C)cc2)cc1
not listed: [3] | [9]
inactive: all other assays above

C=C(C)C(=O)OCC(O)CO (centres undefined)
not listed: [4] | [7]
inactive: all other assays above

CCCCN(CCC(=O)OCC)C(C)=O
not listed: [5] | [10]
inactive: all other assays above

CC(C)(N)C#N
not listed: [4] | [10]
inactive: all other assays above

CCOc1ccccc1OCC
not listed: [4] | [7] | [10]
inactive: all other assays above

O=C(CO)[C@@H](O)[C@H](O)[C@H](O)CO
not listed: [5] | [10]
inactive: all other assays above

COCCOC[C@H](CC1(C(=O)NC2CCC(C(=O)O)CC2)CCCC1)C(=O)Oc1ccc2c(c1)CCC2 (some centres undefined)
not listed: [4]
inactive: all other assays above

CC(=O)OCC(=O)[C@@]1(O)[C@H](C)C[C@H]2[C@@H]3CCC4=CC(=O)C=C[C@]4(C)[C@@]3(F)[C@@H](O)C[C@@]21C
not listed: [4] | [7] | [10]
inactive: all other assays above

CCCCc1ccc2c(n1)[C@@H](c1ccc(OC)cc1C[C@H](C)C(=O)O)[C@H](C(=O)O)[C@H]2c1ccc2c(c1)OCO2
not listed: [4] | [10]
inactive: all other assays above

CC1CCC(CO)CC1 (centres undefined)
not listed: [4] | [5]
inactive: all other assays above

CCN(C=O)CC
not listed: [5] | [7] | [10]
inactive: all other assays above

CC(C)CCCO
not listed: [5] | [10]
inactive: all other assays above

CN1C(C)(C)CC(O)CC1(C)C
not listed: [4] | [5] | [10]
inactive: all other assays above

C=C(C)C(=O)OCCOCCOCCOCCOC(=O)C(=C)C
not listed: [4] | [7] | [10]
inactive: all other assays above

C[N+](C)(CCOc1ccccc1)Cc1cccs1
not listed: [4] | [7] | [9]
inactive: all other assays above

NO
not listed: [3] | [7] | [10]
inactive: all other assays above

NC(=O)NC1N=C([O][Al])NC1=O (centres undefined)
inactive: [1] | [4] | [5] | [10] | [6] | [8]

O=C(O)CC(C(=O)O)S(=O)(=O)O (centres undefined)
active: [1] 30.6 µM
inactive: [4] | [5] | [6] | [7] | [8]

Cc1coc2ccccc2c1=O
inactive: [1] | [4] | [5] | [10] | [6] | [8]

Cc1ccc(C(=O)c2ccc(CC(=O)O)n2C)cc1
not listed: [2] | [3] | [9]
inactive: all other assays above

O=C1c2ccccc2C(=O)c2cc(O)ccc21
inactive: [1] | [6] | [8]
active: [2] 5.45 µM
